For experiment [1], the target named is Lysosomal acid glucosylceramidase (Homo sapiens) (UniProt P04062). The experiment can be described thus: Glucocerebrosidase-p2 (AID 348; in the data active = potency below about 10 µM; note: potency is the fitted concentration of half-maximal effect). The note with it: purified GBA, blue fluorogenic substrate, 40 min. An outline of the steps:
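Normal human glucocerebrosidase (0.2 nM) with blue fluorogenic substrate (80 uM final) in citrate/phosphate pH 5.9 with 10mM sodium taurocholate, 0.01% tween-20; 40 min RT, NaOH/glycine stop; fluorescence Ex 365/Em 440; AC50 from a titration from 0.6 nM upwards.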

Experiment [2] is described as follows: AP1 Signaling Pathway (AID 357). Note: % is set by controls: 0 for no effect and ±100 for the full control effect. The following applies: ME-180 AP-1-bla reporter, EGF-induced, beta-lactamase ratio, 5 h; at 7.69 µM (top of the series) unless noted. An outline of the steps: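 AP-1-bla ME-180 cells with beta-lactamase reporter under AP-1 response element, stimulated with EC50 EGF; compounds titrated, 5 hours at 37 degrees Celsius. CCF4 read at 460/530 nm ratio; positive and negative modulators judged by AC50.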

Experiment [3] has as its target Cytochrome P450 1A2 (Homo sapiens) (UniProt P05177). Kind of experiment: p450-cyp1a2 (AID 410; calls by dose curve; note: potency is the fitted concentration of half-maximal effect;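 for activity change, negative = inhibition: -100% = full effect of reference inhibitor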). The note with it: recombinant CYP1A2, luciferin-ME demethylation, luminescence; series mostly up to 11.4 µM. An outline of the steps:
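Read-out is luminescence from luciferin produced by CYP1A2 demethylation of Luciferin-ME (100uM, at Km). Detection reagent stopped the 60 min NADPH-dependent reaction; signals were normalized to 57 uM furafylline.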

Experiment [4] is described as follows: NFAT Signaling Pathway (AID 444).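 Note: carbachol stimulus at about its EC50 of 1 µM final; % is set by controls: 0 for no effect and ±100 for the full control effect.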 The following applies: Jurkat NFAT-bla M1, carbachol, beta-lactamase ratio, 5 h; at 7.69 µM (top of the series) unless noted. An outline of the steps: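 Jurkat cells carrying an NFAT-driven β-lactamase reporter and co-transfected muscarinic M1 receptor were treated with compound plus carbachol (1 uM final, an EC50 level) for 5 h at 37 °C. CCF4 loading followed for 1 h at RT; 460/530 nm ratio gave %activity.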

A short description of experiment [5]: Stat Signaling Pathway (AID 446).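 Note: ME-180 cervical cancer cells given 40 pM IL-6 alongside compound; SIE-controlled beta-lactamase reporter measured as 460/530 nm FRET emission ratio; % is set by controls: 0 for no effect and ±100 for the full control effect.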 The following applies: ME-180 SIE beta-lactamase reporter, IL-6 stimulated, 5 h; at 7.69 µM (top of the series) unless noted. In short, it runs like this: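 Overnight-plated ME-180 cells bearing a STAT Inducible Element beta-lactamase reporter; 5 h co-exposure to compound and 40 pM IL-6; values normalized to 300 pM IL-6 and 125 nM JAK inhibitor controls.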

Experiment [6] deals with Glucocorticoid receptor (Homo sapiens) (UniProt P04150). The experiment can be described thus: GR-GFP Redistribution (AID 450;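 active = compounds whose dose series gives a full or clear partial fitted curve of increased nuclear translocation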; note: potency is the fitted concentration of half-maximal effect). The following applies: U2OS GR-GFP nuclear translocation, laser cytometry, 2 h.
Experiment [7] has the same target. Kind of experiment: GR-EFC Redistribution (AID 451; calls by dose curve; note: potency is the fitted concentration of half-maximal effect). The note with it: CHO-K1 GR-EFC translocation, beta-gal luminescence, 2 h. In short, it runs like this:
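CHO-K1 cells stably expressing nuclear-localized β-gal enzyme acceptor and GR fused C-terminally to the enzyme donor fragment; ligand-driven nuclear translocation restores β-gal by complementation. Compounds titrated up to 46 uM final, 2 h at 37 °C; luminescence read.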

The target of experiment [8] is Mitogen-activated protein kinase 10 (Mus musculus) (UniProt Q61831). The experiment can be described thus: JNK3 AlphaScreen Assay (AID 530).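 Note: kinase came from lysate of stimulated human HepG2 cells; % is set by controls: 0 for no effect and ±100 for the full control effect.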 The following applies: JNK3 lysate, c-Jun phosphorylation; series mostly up to 11.4 µM. An outline of the steps: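 Biotinylated GST-cJun(1-79) served as substrate for JNK3 in HepG2 lysates stimulated with IL-1beta and TNF-alpha. ATP was 10 uM final, pH 7.6. Ser73 phosphorylation was quantified by AlphaScreen (680 nm excitation).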
On the technique in general: Alpha assays give light when donor and acceptor beads are brought close together.

The target of experiment [9] is 3',5'-cyclic-AMP phosphodiesterase 4B (Homo sapiens) (UniProt Q07343). The experiment can be described thus: qHTS Assay for Inhibitors of PDE-IV (AID 607; active = well fitted activation curve with a large enough effect in the main read-out, with a control signal flat, not every such curve was filed as active; note: % of control where 0% means no effect). The following applies: HEK293 ACTOne CNG channel cells, membrane potential fluorescence; series mostly up to 22.9 µM. An outline of the steps:
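Live HEK293 cells with a modified cyclic nucleotide-gated (CNG) channel report intracellular cAMP via membrane-potential dye fluorescence (ex 535/em 590 nm). Endogenous PDE-IV was targeted. Compounds were tested at up to 22.9 uM final; RO 20-1724 100 uM served as control.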

Experiment [10] deals with Cytochrome P450 3A4 (Homo sapiens) (UniProt P08684). The experiment can be described thus: qHTS Assay for Inhibitors and Substrates of Cytochrome P450 3A4 (AID 884; active = well fitted curve in the direction sought with a large enough effect; an effect the other way counts as inactive or inconclusive; note: nearly all actives have a fitted effect of over 50% in size; note: potency is the fitted concentration of half-maximal effect). The note with it: recombinant CYP3A4, Luciferin-PPXE luminescence; series mostly up to 57.1 µM. An outline of the steps: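 Luminescent readout of luciferin produced by CYP3A4 (20 nM) dealkylation of Luciferin-PPXE, 25 uM (its KM). NADPH-driven reaction ran 60 min at RT after 10 min compound preincubation; data scaled to 57 uM ketoconazole as 100% inhibition.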

Experiment [11] deals with Cytochrome P450 2C9 (Homo sapiens) (UniProt P11712). Kind of experiment: qHTS Assay for Inhibitors and Substrates of Cytochrome P450 2C9 (AID 883; active = well fitted curve in the direction sought with a large enough effect; an effect the other way counts as inactive or inconclusive; note: nearly all actives have a fitted effect of over 60% in size; note: potency is the fitted concentration of half-maximal effect). The note with it: recombinant CYP2C9, luciferin-H luminescence, 60 min; series mostly up to 11.4 µM. In short, it runs like this:
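A luminogenic readout tracked human CYP2C9 (10nM) converting deoxyluciferin (100uM, at KM) in 25mM KPO4 during 60 min at 37C with regenerated NADPH. Values normalized to 57uM sulphaphenazole as complete inhibition.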

Experiment [12] has as its target Cytochrome P450 3A4 (Homo sapiens) (UniProt P08684). Kind of experiment: qHTS Assay for Activators of Cytochrome P450 3A4 (AID 885; active = well fitted curve in the direction sought with a large enough effect; an effect the other way counts as inactive or inconclusive; note: nearly all actives have a fitted effect of over 65% in size). The following applies: recombinant CYP3A4, Luciferin-PPXE luminescence, 60 min; series mostly up to 11.4 µM. An outline of the steps:
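Using 20nM recombinant human CYP3A4 in potassium phosphate (200mM), substrate Luciferin-PPXE at 25uM, luminescent luciferin detection followed a 60-min RT NADPH reaction; data scaled to 57 uM ketoconazole.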
On the technique in general: In qHTS, concentration-response curves come from the screen itself.

A short description of experiment [13]: qHTS Assay for Identification of Small Molecule Agonists for Hypoxia Response Element Signaling Pathway (AID 914; active = well fitted activation curve with a large enough effect in the signal ratio, with a control signal flat, not every such curve was filed as active; the % refers to the signal ratio; note: % of control where 0% means no effect). The following applies: ME-180 (cervical carcinoma) HRE-bla reporter, beta-lactamase ratio, CoCl2, 17 h; activation: active compounds read high. In short, it runs like this:
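HRE-bla ME-180 cells with beta-lactamase reporter under hypoxia response element, compounds with EC50 CoCl2 for 17 hours at 37 C. CCF4 substrate, 460nm/530nm emission ratio gave %Activity; AC50 from titration series.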

The target in experiment [14] is Cytochrome P450 2D6 (Homo sapiens) (UniProt P10635). The experiment can be described thus: qHTS Assay for Inhibitors and Substrates of Cytochrome P450 2D6 (AID 891; active = well fitted curve in the direction sought with a large enough effect; an effect the other way counts as inactive or inconclusive;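 note: luciferin methyl ether substrate demethylated by CYP2D6 with NADPH regeneration; % is set by controls: 0 for no effect and ±100 for the full control effect; nearly all actives have a fitted effect of over 60% in size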). The note with it: recombinant CYP2D6, luciferin-ME EGE luminescence; series mostly up to 11.4 µM. An outline of the steps:
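Luminescent read-out of luciferin formed by 5 nM human CYP2D6 demethylating 30 uM Luciferin-ME EGE (Km level) over 60 min at room temperature after NADPH regeneration addition. Data normalized to full inhibition by 1.43 uM quinidine.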

Experiment [15] addresses Cytochrome P450 2C19 (Homo sapiens) (UniProt P33261). Kind of experiment: qHTS Assay for Inhibitors and Substrates of Cytochrome P450 2C19 (AID 899; active = well fitted curve in the direction sought with a large enough effect; an effect the other way counts as inactive or inconclusive; note: % is set by controls: 0 for no effect and ±100 for the full control effect; nearly all actives have a fitted effect of over 60% in size). The note with it: recombinant CYP2C19, luciferin-H EGE luminescence; series mostly up to 11.4 µM. In short, it runs like this: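 NADPH-dependent conversion of Luciferin-H EGE (10uM, at KM) by 5nM enzyme in 50mM KPO4, 60 min at 37C following 10 min compound preincubation. Stopped with luciferin detection buffer; luminescence read after 20 min.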

The record followed here is PubChem BioAssay (NCATS).

Molecules are shown by their SMILES. Unmarked numbers belong to inactive results. Results filed as inconclusive are left out. Calls of active or inactive are those of the source. Unless noted, calls come from the whole dose curve; as a rule, active = well fitted curve in either direction with a large enough effect (not every such curve was filed as active); inconclusive = small, poorly fitted or top-dose-only effect, or another doubt; inactive = flat fitted curve, though single readings scatter.

Sequence of Cytochrome P450 2C9 (Homo sapiens) (P11712 whole entry, looked up): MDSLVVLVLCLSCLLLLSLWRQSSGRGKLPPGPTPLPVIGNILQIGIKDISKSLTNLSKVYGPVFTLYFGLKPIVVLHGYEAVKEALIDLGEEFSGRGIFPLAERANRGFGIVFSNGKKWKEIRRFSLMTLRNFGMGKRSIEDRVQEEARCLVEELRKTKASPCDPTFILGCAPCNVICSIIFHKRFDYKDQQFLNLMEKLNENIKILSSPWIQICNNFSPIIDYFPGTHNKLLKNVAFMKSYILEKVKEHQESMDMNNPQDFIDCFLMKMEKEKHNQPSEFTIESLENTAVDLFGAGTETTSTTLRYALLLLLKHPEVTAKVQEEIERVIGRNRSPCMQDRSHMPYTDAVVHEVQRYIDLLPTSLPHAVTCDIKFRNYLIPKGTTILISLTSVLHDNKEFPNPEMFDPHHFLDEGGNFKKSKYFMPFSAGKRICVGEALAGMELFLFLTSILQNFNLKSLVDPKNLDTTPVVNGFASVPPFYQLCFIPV
Sequence of Cytochrome P450 1A2 (Homo sapiens) (P05177 whole entry, looked up): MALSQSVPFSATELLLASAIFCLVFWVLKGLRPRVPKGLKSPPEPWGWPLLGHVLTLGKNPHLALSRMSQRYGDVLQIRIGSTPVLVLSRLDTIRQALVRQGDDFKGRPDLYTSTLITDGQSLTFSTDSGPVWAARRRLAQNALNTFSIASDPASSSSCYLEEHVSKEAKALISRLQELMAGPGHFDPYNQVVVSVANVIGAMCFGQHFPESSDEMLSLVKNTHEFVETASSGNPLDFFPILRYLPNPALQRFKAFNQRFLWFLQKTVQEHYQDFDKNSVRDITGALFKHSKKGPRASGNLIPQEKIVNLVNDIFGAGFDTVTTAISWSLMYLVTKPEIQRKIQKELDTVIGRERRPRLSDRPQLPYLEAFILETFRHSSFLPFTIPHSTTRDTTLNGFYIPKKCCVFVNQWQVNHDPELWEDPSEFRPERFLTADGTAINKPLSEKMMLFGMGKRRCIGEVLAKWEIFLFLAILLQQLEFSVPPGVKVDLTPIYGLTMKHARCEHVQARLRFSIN
Sequence of Lysosomal acid glucosylceramidase (Homo sapiens) (P04062 whole entry, looked up): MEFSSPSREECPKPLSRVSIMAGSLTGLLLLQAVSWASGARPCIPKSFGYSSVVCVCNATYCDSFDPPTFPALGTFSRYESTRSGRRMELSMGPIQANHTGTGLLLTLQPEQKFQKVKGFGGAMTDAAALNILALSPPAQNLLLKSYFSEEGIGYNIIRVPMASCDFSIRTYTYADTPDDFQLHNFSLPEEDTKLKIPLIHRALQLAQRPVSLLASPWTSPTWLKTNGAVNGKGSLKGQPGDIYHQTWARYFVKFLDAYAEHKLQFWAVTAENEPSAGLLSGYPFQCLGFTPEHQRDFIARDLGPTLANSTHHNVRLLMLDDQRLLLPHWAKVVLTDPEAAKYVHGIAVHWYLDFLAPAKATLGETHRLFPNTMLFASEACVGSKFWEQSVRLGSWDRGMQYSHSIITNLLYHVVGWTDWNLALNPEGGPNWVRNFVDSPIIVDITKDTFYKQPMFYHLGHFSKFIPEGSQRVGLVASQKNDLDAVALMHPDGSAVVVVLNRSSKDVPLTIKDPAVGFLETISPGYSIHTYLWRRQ
Sequence of 3',5'-cyclic-AMP phosphodiesterase 4B (Homo sapiens) (Q07343 whole entry, looked up): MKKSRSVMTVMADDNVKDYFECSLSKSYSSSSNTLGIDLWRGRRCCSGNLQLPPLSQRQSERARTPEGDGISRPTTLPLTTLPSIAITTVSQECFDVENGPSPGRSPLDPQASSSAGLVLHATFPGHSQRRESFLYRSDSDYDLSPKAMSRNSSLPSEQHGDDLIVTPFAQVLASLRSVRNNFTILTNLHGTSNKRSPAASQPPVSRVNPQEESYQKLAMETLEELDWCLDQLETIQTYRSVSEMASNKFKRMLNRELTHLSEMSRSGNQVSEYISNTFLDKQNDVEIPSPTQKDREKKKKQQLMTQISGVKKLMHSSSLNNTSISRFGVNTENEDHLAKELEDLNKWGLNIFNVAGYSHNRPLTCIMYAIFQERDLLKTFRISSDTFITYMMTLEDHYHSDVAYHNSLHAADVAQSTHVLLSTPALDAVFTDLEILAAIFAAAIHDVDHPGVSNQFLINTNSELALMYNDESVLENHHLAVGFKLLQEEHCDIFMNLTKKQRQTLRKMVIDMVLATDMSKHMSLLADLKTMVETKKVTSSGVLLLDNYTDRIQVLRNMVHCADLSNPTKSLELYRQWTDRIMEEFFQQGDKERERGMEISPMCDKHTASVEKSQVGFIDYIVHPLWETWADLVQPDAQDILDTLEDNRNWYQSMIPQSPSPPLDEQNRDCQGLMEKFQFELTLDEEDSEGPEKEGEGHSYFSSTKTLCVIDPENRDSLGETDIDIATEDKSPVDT
Sequence of Cytochrome P450 3A4 (Homo sapiens) (P08684 whole entry, looked up): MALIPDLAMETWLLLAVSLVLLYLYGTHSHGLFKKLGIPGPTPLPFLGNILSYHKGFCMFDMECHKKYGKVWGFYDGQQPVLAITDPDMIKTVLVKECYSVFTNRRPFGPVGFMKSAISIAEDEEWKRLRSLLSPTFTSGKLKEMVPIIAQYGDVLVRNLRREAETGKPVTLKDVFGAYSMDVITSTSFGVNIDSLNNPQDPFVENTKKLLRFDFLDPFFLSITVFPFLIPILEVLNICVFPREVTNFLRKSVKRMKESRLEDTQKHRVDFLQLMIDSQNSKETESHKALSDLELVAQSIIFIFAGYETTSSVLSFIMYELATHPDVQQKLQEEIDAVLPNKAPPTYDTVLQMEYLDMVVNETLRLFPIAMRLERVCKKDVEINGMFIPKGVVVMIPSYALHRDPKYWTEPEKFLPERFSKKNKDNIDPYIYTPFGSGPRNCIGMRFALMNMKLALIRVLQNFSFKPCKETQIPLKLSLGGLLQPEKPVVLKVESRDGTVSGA
Sequence of Glucocorticoid receptor (Homo sapiens) (P04150 whole entry, looked up): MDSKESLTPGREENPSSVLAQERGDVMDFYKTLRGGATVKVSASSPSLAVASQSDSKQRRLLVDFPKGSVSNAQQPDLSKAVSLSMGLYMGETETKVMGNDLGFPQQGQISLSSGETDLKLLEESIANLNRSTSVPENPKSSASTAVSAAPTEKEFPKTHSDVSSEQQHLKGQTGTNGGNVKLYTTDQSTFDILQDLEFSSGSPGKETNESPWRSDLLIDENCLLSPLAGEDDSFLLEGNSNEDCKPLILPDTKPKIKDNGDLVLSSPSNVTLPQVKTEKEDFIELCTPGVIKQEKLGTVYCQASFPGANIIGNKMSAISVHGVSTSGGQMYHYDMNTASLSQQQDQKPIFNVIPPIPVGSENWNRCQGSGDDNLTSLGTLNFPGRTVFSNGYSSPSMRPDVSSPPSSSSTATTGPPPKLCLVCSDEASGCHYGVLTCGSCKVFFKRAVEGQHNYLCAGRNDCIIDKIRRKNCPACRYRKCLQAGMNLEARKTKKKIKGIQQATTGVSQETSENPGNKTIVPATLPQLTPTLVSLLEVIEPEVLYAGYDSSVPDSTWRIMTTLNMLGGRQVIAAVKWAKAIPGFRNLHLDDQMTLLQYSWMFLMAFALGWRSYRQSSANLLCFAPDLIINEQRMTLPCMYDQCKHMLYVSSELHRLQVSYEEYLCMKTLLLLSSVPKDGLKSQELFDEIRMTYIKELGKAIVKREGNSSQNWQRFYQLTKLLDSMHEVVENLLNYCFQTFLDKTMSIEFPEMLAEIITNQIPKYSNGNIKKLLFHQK
Sequence of Cytochrome P450 2C19 (Homo sapiens) (P33261 whole entry, looked up): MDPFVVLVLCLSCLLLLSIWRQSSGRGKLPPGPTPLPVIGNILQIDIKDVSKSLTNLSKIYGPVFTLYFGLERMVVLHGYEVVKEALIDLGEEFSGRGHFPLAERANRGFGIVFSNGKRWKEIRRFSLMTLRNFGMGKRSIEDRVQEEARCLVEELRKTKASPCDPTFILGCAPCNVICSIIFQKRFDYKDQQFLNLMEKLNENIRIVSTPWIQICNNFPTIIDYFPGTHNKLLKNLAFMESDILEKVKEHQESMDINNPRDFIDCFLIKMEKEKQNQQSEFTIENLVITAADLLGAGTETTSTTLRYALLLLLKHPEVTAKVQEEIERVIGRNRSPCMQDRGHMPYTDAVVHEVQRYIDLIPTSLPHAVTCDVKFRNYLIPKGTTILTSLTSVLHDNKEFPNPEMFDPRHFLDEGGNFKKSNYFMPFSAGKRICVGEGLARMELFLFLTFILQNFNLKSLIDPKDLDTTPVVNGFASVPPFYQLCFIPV
Sequence of Cytochrome P450 2D6 (Homo sapiens) (P10635 whole entry, looked up): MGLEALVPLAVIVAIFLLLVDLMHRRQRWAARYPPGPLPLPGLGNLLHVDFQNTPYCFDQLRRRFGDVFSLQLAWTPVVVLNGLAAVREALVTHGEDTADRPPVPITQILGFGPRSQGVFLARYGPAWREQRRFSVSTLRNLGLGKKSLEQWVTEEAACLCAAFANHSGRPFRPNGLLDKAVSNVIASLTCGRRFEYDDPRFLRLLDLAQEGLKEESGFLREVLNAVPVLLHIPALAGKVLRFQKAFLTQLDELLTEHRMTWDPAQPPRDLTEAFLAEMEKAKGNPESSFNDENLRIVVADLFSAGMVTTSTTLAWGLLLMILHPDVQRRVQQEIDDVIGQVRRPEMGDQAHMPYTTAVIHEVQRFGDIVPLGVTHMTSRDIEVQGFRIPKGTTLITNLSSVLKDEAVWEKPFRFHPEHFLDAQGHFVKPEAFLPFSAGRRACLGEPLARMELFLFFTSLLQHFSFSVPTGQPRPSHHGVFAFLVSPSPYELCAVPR

On to `O=C(O)/C(=C\c1ccccc1)Cc1ccccc1`, for which the results for the Potency in experiment [1], in experiment [6] and in experiment [7] were over 11.4 µM, over 46 µM and over 9.22 µM, respectively. Besides, the activity change, negative = inhibition is -5.32% in experiment [2], 3.67% in experiment [4] and 30.2% [at 11.4 µM] in experiment [10]. Besides, the Potency entry in experiment [3], in experiment [8] and in [9] was “inactive” in each case. Further, the activity, negative = inhibition in experiment [5] was 5.03%.

Turning to `COc1ccc(/C=C(\C#N)C(N)=O)c(OC)c1`, the Potency is over 11.4 µM in [1]; 1.58 µM (active) in experiment [3]; over 46 µM in experiment [6]; over 9.22 µM in experiment [7]; 2.51 µM (active) in [10]. For the same molecule, the activity change, negative = inhibition is 2.38% in [2] and 17.1% in [4]. Also, the activity, negative = inhibition in experiment [5] was 3.37%. For the same molecule, the Potency entry in experiment [8], in experiment [9], in [11] and in experiment [12] was “inactive” each time. Further, the activation in experiment [13] was -21.9%.

For the molecule `C[C@H]1[C@H](O)[C@@H](C)C=CC=CC=CC=CC=CC=CC=C[C@H](O[C@@H]2O[C@@H](C)[C@H](O)[C@@H](N)[C@@H]2O)C[C@@H]2O[C@](O)(C[C@@H](O)C[C@@H](O)[C@@H](O)CC[C@@H](O)C[C@@H](O)CC(=O)O[C@H]1C)C[C@H](O)[C@H]2C(=O)O`, the Potency in [1] is over 11.4 µM; in experiment [6], over 46 µM; in experiment [7], over 9.22 µM. In addition, the activity change, negative = inhibition in [2] is -7.91%; in experiment [4], -0.0379%; in [10], -24.7% [at 11.4 µM]. Moreover, the Potency entry in experiment [3], in experiment [8], in [9], in [11], in experiment [14] and in [15] was “inactive” throughout. The activity, negative = inhibition in [5] was 6.85%.

In the case of `O=[N+]([O-])c1ccc(Nc2nc3ccccc3s2)cc1`, the Potency is over 11.4 µM in experiment [1], over 46 µM in [6], over 9.22 µM in [7] and 1.26 µM (active) in experiment [11]. The activity change, negative = inhibition in [2] is 18.2%; in experiment [4] it was -2.36%. The Potency entry in experiment [3], in [8], in experiment [9] and in experiment [12] was “inactive” each time. Further, the activity, negative = inhibition in experiment [5] is 0.26%.
